Values joined by “and” are separate entries in the source; they are usually repeats but may differ in a detail not shown here. Equal entries are not always repeated. Records with an inconclusive call do not appear. Where a call stands in place of a potency, no number is given. Some structures have more than one record in an assay (separate samples or runs), and their calls can disagree. Active and inactive are the calls of the source. Calls come from the whole dose curve; as a rule, active = well fitted inhibition curve with a large enough effect; inconclusive = small, poorly fitted or top-dose-only effect; inactive = flat fitted curve, though single readings scatter.
Potency is the fitted concentration of half-maximal effect.

This test deals with MCC-26. The test can be described thus: qHTS assay to identify novel small-molecules to repurpose for Merkel cell carcinoma treatment (AID 1296009). Note: nearly all actives have a fitted effect of over 60% in size. Particulars: MCC and control cell lines, CellTiter-Glo viability, 72 h; series mostly up to 46 µM; activity change, negative = cytotoxicity: at the top concentration. An excerpt:
MCC is a rare and aggressive neuroendocrine skin cancer with limited treatment options. Approximately 80% of MCCs have the Merkel cell polyomavirus (MCPyV) DNA integrated into the host genome (virus-positive: VP-MCC) and viral oncogenes drive oncogenesis. The remaining MCCs are virus-negative (VN-MCC) and are caused by UV mutagenesis. To identify novel treatments for VP-MCC and/or VN-MCC we screened three VP-MCC cell lines (WAGA, MKL-1, MKL-2), three VN-MCC cell lines (MCC-13, MCC-26, UISO), and four immortalized, non-transformed control cell lines (HaCaT, HEK293T, CRL7250, NIH-3T3) against ~2,400 compounds in the NCGC Pharmaceutical Collection (NPC) and ~1,900 compounds in the Mechanism Interrogation PlatE (MiPE). Using cell viability as a readout (CellTiter-Glo assay) we found both overlapping and distinct drugs that can be repurposed for the treatment of VP-MCC and VN-MCC.
A high-throughput screen was conducted in 1536-well white flat bottom plates (Corning) on a Kalypsys robotic system. Cell lines WAGA, MKL-1, MKL-2, MCC-13, MCC-26, UISO, HaCaT, HEK293T, CRL7250, and NIH-3T3 were screened against 2 small molecule annotated drug libraries NPC and MIPE in dose response (8 and 11 pt. respectively) measuring cell viability after 72 hours of incubation. […] A 1,536 pintool (Kalypsys) was used to transfer 23 nL of compound in DMSO to the 1,536-well assay plates. After 72 hr incubation at 37 degree celsius, 2.5 uL of CellTiter-Glo (Promega) was dispensed into each well using a BiorapTR. Plates were incubated at room temperature for 10 min, transferred to a ViewLux (PerkinElmer) and the luminescence was recorded using an exposure time of 2 seconds. Relative luminescence units (RLUs) were normalized to in-plate controls (no cells as a positive (cytotoxicity) control, DMSO as negative control) and the normalized data was processed using NCATS in-house software.
For `O=S(=O)(O)CCS`, the Potency result is “inactive”. As for `CNC(=O)c1cc(Oc2ccc(NC(=O)Nc3ccc(Cl)c(C(F)(F)F)c3)cc2)ccn1`, the Potency entry is “inactive”.

As to `CC(=O)Oc1ccccc1C(=O)Nc1ncc([N+](=O)[O-])s1`, the Potency entry is “inactive”. With `COc1ccccc1OCC(O)COC(N)=O` (stereo not given), the Potency entry is “inactive”. Turning to `CCN[C@H]1C[C@H](C)S(=O)(=O)c2sc(S(N)(=O)=O)cc21`, the Potency result was “inactive”. As to `COc1cccc(N(C)C(=S)Oc2ccc3c(c2)CCCC3)n1`, the Potency entry is “inactive”.

In the case of `O=S(=O)(c1cccc2cnccc12)N1CCCNCC1`, the Potency result is “inactive”. For the compound `CCCN[C@H]1CCc2nc(N)sc2C1`, the Potency result was “inactive”. For the compound `CCOC(=O)c1ccc(OC(=O)CCCCCN=C(N)N)cc1`, the Potency result was “inactive”. Consider `CC[C@H](C)C(=O)O[C@H]1C[C@@H](C)C=C2C=C[C@H](C)[C@H](CC[C@@H]3C[C@@H](O)CC(=O)O3)[C@H]21`, for which the “activity change, negative = cytotoxicity” value was -10.6% (inactive). Turning to `O=C(O)c1cn(C2CC2)c2cc(N3CCNCC3)c(F)cc2c1=O`, the Potency result is “inactive”. For `COc1cc2nc(N3CCCN(C)CC3)nc(NC3CCN(Cc4ccccc4)CC3)c2cc1OC`, the Potency was 23.5 µM (active). `NS(=O)(=O)c1cc2c(cc1Cl)NC(C(Cl)Cl)NS2(=O)=O` (stereo not given): the Potency entry is “inactive”. On to `CCn1cc(C(=O)O)c(=O)c2cc(F)c(N3CCNCC3)cc21`, for which the Potency entry was “inactive”.

With `Cc1noc(NS(=O)(=O)c2ccc(N)cc2)c1C`, the Potency entry is “inactive”.

Take `COCCCOc1cc(C[C@@H](C[C@H](N)[C@@H](O)C[C@H](C(=O)NCC(C)(C)C(N)=O)C(C)C)C(C)C)ccc1OC`: the Potency result was “inactive”. Take `COc1ccc(-c2ccc3cc(C(=O)O)ccc3c2)cc1C12CC3CC(CC(C3)C1)C2`: the Potency result was “inactive”. For `CC(C)(C)NC(=O)[C@H]1CC[C@H]2[C@@H]3CC[C@H]4NC(=O)C=C[C@]4(C)[C@H]3CC[C@]12C`, the Potency result was “inactive”. Consider `CCN1CCCC1CNC(=O)c1cc(S(N)(=O)=O)ccc1OC` (stereo not given), for which the “activity change, negative = cytotoxicity” value was -6.78% (inactive).

For the compound `C[C@@H](CN1CC(=O)NC(=O)C1)N1CC(=O)NC(=O)C1`, the Potency result was “inactive”. Still for that read-out and setting: next, `CO[C@@H]1[C@@H](OC(N)=O)[C@@H](O)[C@H](Oc2ccc3c(O)c(NC(=O)c4ccc(O)c(CC=C(C)C)c4)c(=O)oc3c2C)OC1(C)C`: “inactive”; `CCC(=O)O[C@]1(C(=O)CCl)[C@@H](C)C[C@H]2[C@@H]3CCC4=CC(=O)C=C[C@]4(C)[C@@]3(F)[C@@H](O)C[C@@]21C`: “inactive”.

On to `Nc1nc(N)nc(-c2cc(Cl)ccc2Cl)n1`, for which the Potency result was “inactive”. Regarding `CCCCCCNC(=O)n1cc(F)c(=O)[nH]c1=O`, the “activity change, negative = cytotoxicity” value is 2.94% (inactive).

With `CN(C)CCc1c[nH]c2ccc(CS(=O)(=O)N3CCCC3)cc12`, the Potency entry is “inactive”. For the compound `O=C(O)c1ccc(-n2nc(-c3ccccc3O)nc2-c2ccccc2O)cc1`, the Potency result was “inactive”. Take `Cc1cccc(N(C)C(=S)Oc2ccc3ccccc3c2)c1`: the Potency result was “inactive”. With `Cn1c(=O)c2c(ncn2CC(O)CO)n(C)c1=O` (stereo not given), the Potency result was “inactive”. Same read-out and setting: to `CNS(=O)(=O)Cc1ccc2[nH]cc(CCN(C)C)c2c1` belongs “inactive”; to `Clc1ccccc1CN1CCc2sccc2C1`, “inactive”; to `COc1c(N2CCNC(C)C2)c(F)cc2c(=O)c(C(=O)O)cn(C3CC3)c12` (stereo not given), “inactive”.

For the compound `Cc1cccc(Nc2ccncc2S(=O)(=O)NC(=O)NC(C)C)c1`, the Potency entry is “inactive”. `CCc1c2c(nc3ccc(OC(=O)N4CCC(N5CCCCC5)CC4)cc13)-c1cc3c(c(=O)n1C2)COC(=O)[C@]3(O)CC`: the Potency is 16.8 µM (active). With `C[C@@H](NCCCc1cccc(C(F)(F)F)c1)c1cccc2ccccc12`, the Potency entry was “inactive and 29.9 µM (active)”.

Turning to `Nc1ccc(S(=O)(=O)Nc2ccccn2)cc1`, the Potency entry was “inactive”. Take `COC(=O)Nc1nc2ccc(S(=O)c3ccccc3)cc2[nH]1` (stereo not given): the “activity change, negative = cytotoxicity” value was -28.1% (inactive). For `CC(N)C12CC3CC(CC(C3)C1)C2` (stereo not given), the Potency result was “inactive”. Regarding `CNS(=O)(=O)CCc1ccc2[nH]cc(C3CCN(C)CC3)c2c1`, the Potency entry was “inactive”. Take `Nc1nc(F)nc2c1ncn2[C@@H]1O[C@H](CO)[C@@H](O)[C@@H]1O`: the Potency entry was “inactive and 2.09 µM (active)”. Regarding `NC1(c2ccc(-c3nc4ccn5c(=O)[nH]nc5c4cc3-c3ccccc3)cc2)CCC1`, the Potency result is “inactive”.

The record behind these values is PubChem BioAssay (NCATS).
